In the library only some 1.2% were active in any assay of this set; here they are far more common.
AMA1 RON2 block = disrupts binding of P. falciparum AMA1 to RON2; AlphaScreen AMA1-biotinylated RON2 peptide binding; Potency, µM (top dose mostly 58.2 µM), inactives show top-dose activity change, negative = inhibition, hits mostly inhibitors; 360,000 tested, 0.2% active;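 also: 0% = vehicle wells and -100% = peptide control; nearly all actives have a fitted effect of over 45% in size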
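AMA1 (3D7) with his tag at 25 nM final met compounds first, then biotinylated RON2 peptide at 25 nM; detection used donor plus acceptor beads, 10 µg/mL apiece, read by AlphaScreen after 30 min at room temperature.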
Giardia FBPA inh = Giardia lamblia aldolase inhibition; purified Giardia FBPA; Potency, µM (doses to about 59.6 µM), without a hit: top-dose activity, negative = inhibition, most hits filed as inhibitors; 290,000 tested, 0.71% active; AID 2451; also: % is scaled to controls: 0 for no effect and ±100 for the full control effect; nearly all actives have a fitted effect of over 55% in size
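40 nM FBPA preincubated 10 min at RT with compound (up to 57.5 uM final), then substrate plus GAPDH/TPI/NAD/arsenate coupling and diaphorase/resazurin added. Fluorescence read after 20 min at RT, 525/598 nm.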
LmPK inh = blocks Leishmania mexicana pyruvate kinase activity. Q27686. purified LmPK, Kinase-Glo ATP luminescence, 1 h. Potency, µM (titrated, usually from 57.5 µM), inactives show top-dose activity change, negative = inhibition, actives largely listed as inhibitors. 290,000 tested, 0.37% active. AID 1721; also: % is scaled to controls: 0 for no effect and ±100 for the full control effect
Target sequence (Q27686 whole entry, looked up): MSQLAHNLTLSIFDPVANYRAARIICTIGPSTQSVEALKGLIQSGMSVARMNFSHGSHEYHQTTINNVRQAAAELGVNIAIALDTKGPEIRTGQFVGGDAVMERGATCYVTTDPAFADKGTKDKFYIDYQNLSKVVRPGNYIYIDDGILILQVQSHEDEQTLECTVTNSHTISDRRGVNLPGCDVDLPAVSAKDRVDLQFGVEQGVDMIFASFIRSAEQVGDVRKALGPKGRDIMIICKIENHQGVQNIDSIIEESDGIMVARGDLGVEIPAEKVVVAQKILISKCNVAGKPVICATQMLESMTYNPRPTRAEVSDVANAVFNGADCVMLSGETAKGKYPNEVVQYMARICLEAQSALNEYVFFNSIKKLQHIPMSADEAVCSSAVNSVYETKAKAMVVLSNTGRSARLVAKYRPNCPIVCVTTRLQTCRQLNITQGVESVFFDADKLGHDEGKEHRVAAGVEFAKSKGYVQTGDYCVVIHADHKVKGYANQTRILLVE
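Pyruvate kinase activity monitored as ATP production (luciferase luminescence). Conditions: 0.1 nM enzyme, 0.5 mM PEP, 0.1 mM ADP, 1 h, RT; normalized against uninhibited and no-enzyme wells.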
NS1 inh = inhibitors of influenza NS1 protein function; Potency, µM (doses to about 46.1 µM), inactives show at the top dose activity, positive = more growth; 270,000 tested, 0.4% active; calls by dose curve; also: actives are rising curves; nearly all actives have a fitted effect of over 50% in size
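In this qHTS, NS1 from influenza A is expressed in budding yeast, where it slows growth. Cells are switched from glucose to 2% galactose medium (pH 6.0, -URA), treated with compound, and growth recovery is read at OD600.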
TbPYK inhibitor = blocks Trypanosoma brucei pyruvate kinase; Q57TT1; TbPYK enzyme, Kinase-Glo Plus ATP luminescence, 45 min; Potency, µM (top dose mostly 76.8 µM), for the others: top-dose activity, negative = inhibition, hits mostly inhibitors; 410,000 tested, 0.12% active; AID 624173; also: % is scaled to controls: 0 for no effect and ±100 for the full control effect; nearly all actives have a fitted effect of over 50% in size
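TbPYK + substrate in 50 mM TEA pH 7.2, 100 mM KCl, 10 mM MgCl2, 0.05% BSA, 0.01% Tween-20; cpd pinned; ADP 130 uM final; 45 min RT; Kinase-Glo Plus 10 min; luminescence endpoint.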
Active calls of the source: *; [ ] = remark or other dose. Unless noted, calls follow the shape of the dose curve; as a rule, active = well fitted curve in the direction sought with a large enough effect; inconclusive = small, poorly fitted or top-dose-only effect, or another doubt; inactive = no such curve, though single readings can be large; an effect the other way counts as inactive or inconclusive. Potency is read from the fitted curve at half-maximal effect.

What do the screens show for `COc1cccc(C2C(C(=O)c3sc(C)nc3C)=C(O)C(=O)N2CCN(C)C)c1OC` (stereo unspecified)?
Giardia FBPA inh: 0.9%; LmPK inh: 0.1%; NS1 inh: 8.91µM*

What do the screens show for `CC(C)(C)C(=O)[C@H](C(c1ccccc1)N1CCOCC1)N1CCOCC1` (stereo partly specified)?
NS1 inh: -2.8%

What do the screens show for `O=C(c1cccc(F)c1)N1CCC[C@@]2(CCN(c3ncccn3)C2)C1`?
Giardia FBPA inh: 1.2%; TbPYK inhibitor: 0.0%

Results for O=C1S/C(=C\c2ccc(N3CCOCC3)o2)C(=O)N1c1ccccc1 ?
AMA1 RON2 block: 64.2%; Giardia FBPA inh: inconclusive; LmPK inh: 2.7%; TbPYK inhibitor: 28.2µM*

What do the screens show for `COc1ccc(-n2sc3c(c2=S)-c2cc(OC)ccc2NC3(C)C)cc1`?
AMA1 RON2 block: 22.4µM*; Giardia FBPA inh: 2.9%; LmPK inh: 3.2%; NS1 inh: inconclusive; TbPYK inhibitor: 4.0%

How did Cc1ccc2nc(-c3ccccn3)oc2c1 do in these assays?
AMA1 RON2 block: 106.6%; Giardia FBPA inh: -4.4%; LmPK inh: 15.8µM*; NS1 inh: -14.5%; TbPYK inhibitor: -25.0%

What do the screens show for `CC(=O)N1CCN(C)CC1`?
Giardia FBPA inh: -7.5%

Results for CCOc1ccccc1CN1CCc2nc(N3CCN(c4ccccc4F)CC3)ncc2C1 ?
TbPYK inhibitor: 1.0%

What do the screens show for `CCOc1ccc(/C=C/C(=O)c2ccccc2)cc1`?
AMA1 RON2 block: -0.5%; Giardia FBPA inh: -2.3%; LmPK inh: 15.8µM*; NS1 inh: -36.3%; TbPYK inhibitor: -6.3%

What do the screens show for `CC(C)c1ccc(N(C(=O)c2snc(C(N)=O)c2N)C(C(=O)NCC2CCCO2)c2ccc(N(C)C)cc2)cc1` (stereo unspecified)?
AMA1 RON2 block: 14.1µM*; Giardia FBPA inh: 3.1%; LmPK inh: 9.1%; NS1 inh: 19.4%; TbPYK inhibitor: -6.3%

What do the screens show for `CC(C)c1onc(-c2c(Cl)cccc2Cl)c1COc1ccc(/C=C/c2cccc(C(=O)O)c2)c(Cl)c1`?
Giardia FBPA inh: 12.7%; TbPYK inhibitor: -0.4%

What do the screens show for `CNC(=O)c1ccccc1Sc1ccc2c(/C=C/c3ccccn3)n[nH]c2c1`?
TbPYK inhibitor: 0.0%

What do the screens show for `O=C1/C(=C/c2cccnc2)CC/C1=C\c1cccnc1`?
AMA1 RON2 block: -3.1%; Giardia FBPA inh: 0.6%; LmPK inh: 0.8%[11.5 µM]; TbPYK inhibitor: -3.3%

Results for CCc1cccc(NC(=O)CSC2=NS(=O)(=O)c3ccccc32)c1 ?
AMA1 RON2 block: 2.9%; Giardia FBPA inh: 10.3%; LmPK inh: 15.8µM*; NS1 inh: -48.4%; TbPYK inhibitor: inconclusive

How did COc1cc(O)c(C(=O)c2ccccc2)cc1O do in these assays?
Giardia FBPA inh: 3.54µM*

What do the screens show for `CC(C)c1ccc2oc3nc(N)c(C(=O)O)cc3c(=O)c2c1`?
Giardia FBPA inh: inconclusive; LmPK inh: 7.08µM*; TbPYK inhibitor: inconclusive

Results for COc1ccc(Br)c(OC)c1C(=O)NC(=O)Nc1nc(C)cc(C)n1 ?
AMA1 RON2 block: 2.8%; Giardia FBPA inh: 19.9µM*; LmPK inh: 9.8%; NS1 inh: 0.3%; TbPYK inhibitor: -5.0%

Results for N/C(=N\OC(=O)c1ccc2c(c1)OCO2)c1cccnc1 ?
AMA1 RON2 block: -0.4%; Giardia FBPA inh: 1.4%; LmPK inh: 25.1µM*; NS1 inh: 3.1%; TbPYK inhibitor: -23.0%

What do the screens show for `CN(CCc1ccccc1)Cc1ccccc1[N+](=O)[O-]`?
AMA1 RON2 block: -6.6%; Giardia FBPA inh: -10.2%; LmPK inh: -2.6%; NS1 inh: 4.3%; TbPYK inhibitor: 6.9%

What do the screens show for `CC(C)N(C(=O)Nc1ccc2nccnc2c1)C(C)C`?
AMA1 RON2 block: 5.7%; Giardia FBPA inh: 3.54µM*; LmPK inh: -0.9%; NS1 inh: -5.4%; TbPYK inhibitor: 0.2%

How did COc1ccc(OC2C=CC(c3ccccc3)OC2CO)cc1 (stereo unspecified) do in these assays?
Giardia FBPA inh: -2.9%[12.9 µM]

How did N/C(=N\OC(=O)c1ccc2c(c1)OCO2)c1cccc(Br)c1 do in these assays?
AMA1 RON2 block: -0.2%; Giardia FBPA inh: -7.2%; LmPK inh: 12.6µM*; NS1 inh: -68.4%; TbPYK inhibitor: -29.7%

Bioassay records deposited in PubChem BioAssay by National Center for Advancing Translational Sciences (NCATS).
